Rows were chosen to be rich in hits. Some 2.8% of all compounds tested hit in one or more screens of this group.
Fam108B inh – mouse Fam108B serine hydrolase inhibitors, primary screen, counter-screen for RBBP9 inhibitor project, biochemical, fluorescence polarization. AID 1947, 2009. 300,000 compounds, 0.33% hits. inhibition, % at 9.51 µM. recombinant Fam108B, FP-Rh probe fluorescence polarization;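 active = inhibition above the screen mean inhibition plus 3 SD, computed separately per campaign, cut at about 18% in these data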;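 note: inhibitors lower polarization as less probe binds the enzyme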
PME-1 primary – PME-1 inhibitors via competitive probe labeling, primary screen, biochemical, fluorescence polarization, FP-Rh probe, HTS | Protein phosphatase methylesterase 1 (Homo sapiens), Q9Y570 | recombinant PME-1 | inhibition, % at 5.9 µM | 320,000 compounds, 0.53% hits | AID 2130, 2009;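 active = inhibition above the campaign mean of all compounds plus 3 SD, cut at about 26% in these data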;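 note: competitive labeling of PME-1 active site by serine hydrolase directed probe; inhibitors block probe labeling so polarization falls and inhibition rises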
PAFAH1B3 FP inh – PAFAH1B3 enzyme inhibitors, primary screen, biochemical, fluorescence polarization, human; Platelet-activating factor acetylhydrolase IB subunit alpha1 (Homo sapiens), Q15102; recombinant PAFAH1B3, FP-rhodamine probe; inhibition, % at 3.39 µM; 340,000 compounds, 0.28% hits;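 active = inhibition above the screen-wide average of all tested compounds plus 3 SD, cut at about 25% in these data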
Target sequence (Q15102 whole entry, looked up): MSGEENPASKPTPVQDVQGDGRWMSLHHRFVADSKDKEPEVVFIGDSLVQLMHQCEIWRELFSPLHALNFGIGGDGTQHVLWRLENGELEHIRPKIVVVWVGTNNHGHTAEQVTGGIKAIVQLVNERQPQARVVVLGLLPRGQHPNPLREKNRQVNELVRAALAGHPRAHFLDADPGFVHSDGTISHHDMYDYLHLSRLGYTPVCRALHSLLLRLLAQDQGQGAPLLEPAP
PAFAH2 inh – PAFAH2 enzyme inhibitors, primary screen, biochemical, fluorescence polarization, human; Platelet-activating factor acetylhydrolase 2, cytoplasmic (Homo sapiens), Q99487; inhibition, % at 3.39 µM; 340,000 compounds, 0.99% hits; recombinant PAFAH2, FP-rhodamine activity probe;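 active = inhibition above the mean over all tested compounds plus 3 SD, cut at about 30% in these data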;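 note: inhibitors block probe labeling of enzyme so polarization drops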
PAFAH1B2 inh – PAFAH1B2 enzyme inhibitors, primary screen, biochemical, fluorescence polarization, human | recombinant PAFAH1B2, FP-rhodamine activity probe | 340,000 compounds, 1.2% hits | Platelet-activating factor acetylhydrolase IB subunit alpha2 (Homo sapiens), P68402 | inhibition, % at 3.39 µM;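 active = inhibition above the mean of all tested compounds plus 3 SD, cut at about 24% in these data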
pPAFAH inh – pPAFAH enzyme inhibitors, primary screen, biochemical, fluorescence polarization, human. 330,000 compounds, 1.5% hits. recombinant pPAFAH, FP-rhodamine probe fluorescence polarization. AID 463082, 2010. inhibition, % at 3.39 µM. Platelet-activating factor acetylhydrolase (Homo sapiens), Q13093;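 active = inhibition above the mean inhibition across the screen plus 3 SD, cut at about 25% in these data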;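 note: inhibitors block binding of the rhodamine activity-based probe so polarization drops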
Target sequence (Q13093 whole entry, looked up): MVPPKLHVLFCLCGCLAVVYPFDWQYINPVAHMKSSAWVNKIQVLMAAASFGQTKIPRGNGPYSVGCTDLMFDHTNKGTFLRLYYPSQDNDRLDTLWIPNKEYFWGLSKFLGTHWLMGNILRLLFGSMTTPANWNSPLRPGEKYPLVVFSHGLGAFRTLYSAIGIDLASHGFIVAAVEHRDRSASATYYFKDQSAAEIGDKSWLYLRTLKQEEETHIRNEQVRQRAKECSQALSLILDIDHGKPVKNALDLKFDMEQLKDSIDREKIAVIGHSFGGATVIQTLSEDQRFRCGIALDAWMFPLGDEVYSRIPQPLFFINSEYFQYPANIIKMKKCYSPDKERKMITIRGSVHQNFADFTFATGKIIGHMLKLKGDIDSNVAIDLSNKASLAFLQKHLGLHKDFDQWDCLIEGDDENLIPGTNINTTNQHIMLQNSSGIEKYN
Each line names hits and unclear results; the compound was inactive in the other large screens.

CN(CC(=O)Nc1ccc(F)cc1)C(=O)c1cc(-c2ccco2)nc2ccccc12	pPAFAH inh 27.1
O=C1CC(c2cccc([N+](=O)[O-])c2)c2cc3c(cc2N1)CCC3 (stereo not drawn)	none
CC1CCCC(NC(=O)COC(=O)Cc2ccc(Cl)cc2)C1C (stereo not drawn)	pPAFAH inh 28.1 (no result: Fam108B inh, PME-1 primary)
CCN1C(=O)/C(=C\c2ccc(-c3ccc([N+](=O)[O-])cc3OC)o2)SC1=Nc1cccc(C(=O)O)c1	PAFAH1B2 inh 24 (no result: Fam108B inh, PME-1 primary, pPAFAH inh)
CC1Oc2ccccc2C=C1/C=N/Nc1ccc(C(=O)O)cc1 (stereo not drawn)	PME-1 primary 34
COc1cc(-c2nc3ccc(C)cn3c2NCc2ccccc2)ccc1-c1cccc(Cl)c1	pPAFAH inh 30 (no result: Fam108B inh, PME-1 primary)
CC1CC1C(=O)OCC(=O)Nc1ccc2[nH]c(=O)[nH]c2c1 (stereo not drawn)	none
c1ccc(OCc2nn3c(Cn4nnc5ccccc54)nnc3s2)cc1	PAFAH1B2 inh 24
O=C(COC(=O)c1ccc(Cl)c(S(=O)(=O)N2CCCCC2)c1)NCC1CCCCC1	none (no result: Fam108B inh)
O=C1CCc2cc(S(=O)(=O)Nc3ccc(F)cc3)ccc2N1	pPAFAH inh 29.4 (no result: Fam108B inh)
CC(=O)Oc1cc(O)c2c(=O)c(OC(C)=O)c(-c3ccc(OC(C)=O)c(OC(C)=O)c3)oc2c1	PAFAH1B3 FP inh 47, PAFAH2 inh 38, pPAFAH inh 31
COc1ccc(CN2CC[C@@H](N3CCOCC3)[C@H](O)C2)cc1F	none
COC(=O)C(C)Oc1ccc2c3c(c(=O)oc2c1)CCCCC3 (stereo not drawn)	pPAFAH inh 28
COc1ccc2cc(CN(CC3CCCO3)C(=S)NCc3ccco3)c(=O)[nH]c2c1 (stereo not drawn)	none
Cc1ccc(NC(=O)Cc2nc(CCl)cs2)cc1	pPAFAH inh 32
CCN1CCN(S(=O)(=O)c2ccc(C(C)(C)C)cc2)CC1	none
Cc1ccc(O)c(CNc2cccc3cccnc23)c1	none
CC(C)(C)c1ccc(/C=N/Nc2ccc(C(=O)O)cc2)cc1	none
CCCNC(=O)COc1ccc(-c2nn(C)c(=O)c3ccccc23)cc1	none
NC(=O)c1ccc(Oc2ccc(Cl)c3ccccc23)c([N+](=O)[O-])c1	pPAFAH inh 33.8
Brc1ccc(Nc2nc(-c3cccnc3)cs2)cc1	none
COc1ccc(NC(=O)COC(=O)c2cc(OC)c(OC)c(OC)c2)c([N+](=O)[O-])c1	none
CC(C)(C)c1ccc(-n2ncc3c2CCCC3NC(=O)CCn2cncn2)cc1 (stereo not drawn)	pPAFAH inh 33
N#Cc1cc2c(nc1SCC(N)=O)CCCCC2	none
CC(C)(C)NC(=O)C(c1ccccn1)N(C(=O)c1csnn1)C1CCCC1 (stereo not drawn)	none
Cn1c(=O)oc2cc(S(=O)(=O)Nc3ccc(F)cc3)ccc21	pPAFAH inh 25.7
CCN(C(=O)c1ccc(NC(=O)Cc2ccccc2)cc1)c1ccccc1	PAFAH1B2 inh 26 (no result: Fam108B inh, PME-1 primary, pPAFAH inh)
N#Cc1cccc(C#N)c1Oc1ccc(N)cc1	none
Cc1cccc(NS(=O)(=O)c2ccc(C)c(C(=O)NCC(c3cccs3)N(C)C)c2)c1 (stereo not drawn)	none (no result: Fam108B inh, PME-1 primary, pPAFAH inh)
O=C(NCC1CCCO1)c1cccc(S(=O)(=O)Nc2ccc(SC(F)F)cc2)c1 (stereo not drawn)	pPAFAH inh 34 (no result: Fam108B inh)
CCCCC1=CC2=CC(=O)C(C)(OC(=O)c3ccco3)C(=O)C2=CO1 (stereo not drawn)	pPAFAH inh 48 (no result: PAFAH1B3 FP inh, PAFAH2 inh, PAFAH1B2 inh)
O=C(Cc1ccccc1)Nc1ccc(N2CCCC2)cc1	pPAFAH inh 33
Cc1cccc(N2CC(C(=O)Nc3nnc(SCc4ccccn4)s3)CC2=O)c1 (stereo not drawn)	pPAFAH inh 27
O=C(COC(=O)c1ccccc1O)NCCC1=CCCCC1	none
O=C(N/N=C/c1cccc(O)c1)c1ccc(NC(=O)C2CCCCC2)cc1	none (no result: Fam108B inh, PME-1 primary, pPAFAH inh)
CCCc1ccc(Oc2cc(Cl)nc(N)n2)cc1	pPAFAH inh 26
Cc1ccc(C(=O)N2CCCCC2C(=O)O)cc1S(=O)(=O)N1CCCCC1 (stereo not drawn)	none (no result: Fam108B inh, PME-1 primary)
O=C(NNS(=O)(=O)c1ccc2ccccc2c1)c1cc(-c2ccccn2)nc2ccccc12	PAFAH1B2 inh 26
COc1ccc(/C=C/C(=O)OCC(=O)NC2CCCC(C)C2C)c(OC)c1 (stereo not drawn)	PAFAH2 inh 76.1, pPAFAH inh 29.4 (no result: Fam108B inh, PME-1 primary)
CSc1nc(C(=O)N2CCCC(Nc3ccc(C)c(C)c3)C2)cs1 (stereo not drawn)	none
Cc1ccn2c(NC3CCCCC3)c(-c3cccc(-c4cccc(Cl)c4)c3)nc2c1	none
O=C(NCCc1ccccc1)c1nnc(CS(=O)(=O)c2ccccc2)o1	pPAFAH inh 28
N#Cc1c(CSCC(=O)O)cc(=O)n2c1[nH]c1ccccc12	pPAFAH inh 26.6
CCCCNc1c(-c2cccc(-c3ccc(OC)cc3)c2)nc2cc(C)ccn12	none (no result: Fam108B inh, PME-1 primary)
Cc1ccc(NCC(=O)N=Nc2c(O)[nH]c3ccc([N+](=O)[O-])cc23)cc1	pPAFAH inh 25.4 (no result: PAFAH1B3 FP inh, PAFAH2 inh, PAFAH1B2 inh)
N#Cc1cc2ccccc2nc1SCC(=O)Nc1ccccc1N1CCOCC1	PME-1 primary 30
Cc1ccc(C)c(SCC(=O)OCC(=O)NCc2ccccc2)c1	pPAFAH inh 25.1
Cn1cccc1CC(=O)N/N=C\c1c2ccccc2cc2ccccc12	pPAFAH inh 27.1
Oc1c(Cl)cc(Cl)cc1Sc1cc(Cl)cc(Cl)c1O	Fam108B inh 44.1, PME-1 primary 41.6, pPAFAH inh 76.8 (no result: PAFAH1B3 FP inh, PAFAH2 inh, PAFAH1B2 inh)
CN1CCN(CCNC(=O)c2ccc3nc(-c4ccc(F)cc4)c(-c4ccc(F)cc4)nc3c2)CC1	PAFAH1B2 inh 28
COC(=O)c1cc(C(=O)OCC(=O)NC2CCCC2)cc([N+](=O)[O-])c1	none
COc1cc2cc(C(=O)N/N=C/c3ccc(F)cc3)[nH]c2cc1OC	none
CSc1ccccc1C(=O)Nc1cc2c(cc1C(=O)O)OCCCO2	none
Cc1cc(OCC(=O)Nc2cccnc2)c2c(C)c(C)c(=O)oc2c1	none
CCOC(=O)c1c(-c2ccc(-c3ccccc3)cc2)csc1NC(=O)C1C2CCC(O2)C1C(=O)O (stereo not drawn)	pPAFAH inh 28
O=C(OC[C@H]1O[C@@H](OC(=O)c2cc(O)c(O)c(OC(=O)c3cc(O)c(O)c(O)c3)c2)[C@H](OC(=O)c2cc(O)c(O)c(OC(=O)c3cc(O)c(O)c(O)c3)c2)[C@@H](OC(=O)c2cc(O)c(O)c(OC(=O)c3cc(O)c(O)c(O)c3)c2)[C@@H]1OC(=O)c1cc(O)c(O)c(OC(=O)c2cc(O)c(O)c(O)c2)c1)c1cc(O)c(O)c(OC(=O)c2cc(O)c(O)c(O)c2)c1	Fam108B inh 65, PME-1 primary 26, pPAFAH inh 70 (no result: PAFAH1B3 FP inh, PAFAH2 inh, PAFAH1B2 inh)

Screens (PubChem BioAssay)
